Laboratory results from PubChem BioAssay (NCATS).
Inconclusive results are not listed. Calls of active or inactive are those of the source. Calls follow the shape of the dose curve; as a rule, active = well fitted cell-killing curve with a large enough effect; inconclusive = small, poorly fitted or top-dose-only effect; inactive = flat fitted curve, though single readings scatter.

test: Cell Viability - LYMP1-003 - Assay at 40 hr (AID 964); conditions: LYMP1-003 lymphoblastoid viability; series mostly up to 92.2 µM; activity change, negative = cytotoxic: at the top concentration; also: nearly all actives have a fitted effect of over 60% in size
Description: NIH Chemical Genomics Center [NCGC]
NIH Molecular Libraries Screening Centers Network [MLSCN]
National Institutes of Environmental Health Sciences [NIEHS]
National Toxicology Program [NTP]
We have developed a 1536-well cell-based assay for quantitative high throughput screening (qHTS) against a number of cell lines to determine in vitro cytotoxicity of small molecules. This particular assay uses a human lymphoblastoid cell line (LYMP1-003) purchased from Coriell Institute for Medical Research.
NCGC Assay Protocol Summary:
The CellTiter-Glo luminescent cell viability assay (Promega) is a homogeneous method to measure the number of viable cells in culture. The end point readout of this assay is based on quantitation of intracellular ATP, an indicator of metabolic activity, using the luciferase reaction. Luciferase catalyzes the oxidation of beetle Luciferin to oxyluciferin and light in the presence of ATP. The luminescent signal is proportional to amount of ATP present.
Using the CellTiter-Glo luminescent cell viability assay, the amount of cellular ATP was measured in the lymphoblastoid cell line with complete culture medium following compound treatment for 40 hours. The assay was performed in opaque white Kalypsys 1536-well plates. In the screen, tetraoctylammonium bromide was used as positive control. Library compounds were measured for their ability to cause acute toxicity in the cell line, as reflected by a decrease in intracellular ATP levels, in a concentration-dependent manner. […] AC50 values were determined from concentration-response data modeled with the standard Hill equation.
qHTS protocol for CellTiter Glo lymphoblastoid cellular assay
[Step] [Parameter] [Value] [Description]
1. Reagent; 5 uL; 2500 lymphoblastoid cells/well
2. Time; 5 hr; 37 C incubation
4. Controls; 23 nL; Tetraoctylammonium bromide 6.4pM to 92 uM
5. Time; 40 hr; 37 C incubation
6. Reagent; 5 uL; CellTiter Glo reagent
7. Time; 30 min; Room Temperature
8. Detection; Luminescence; Viewlux plate reader
Keywords: cell viability, cytotoxicity, lymphoblastoid cell line, luminescence, NTPHTS, NTPHTS_NCGC, NIEHS, DSSTox, MLSMR, MLSCN, NIH Roadmap, qHTS, NCGC
% is scaled to controls: 0 for no effect and ±100 for the full control effect.

Structure (SMILES) | activity change, negative = cytotoxic
OC[C@H]1O[C@@H]2O[C@H]3[C@H](O)[C@@H](O)[C@@H](O[C@H]4[C@H](O)[C@@H](O)[C@@H](O[C@H]5[C@H](O)[C@@H](O)[C@@H](O[C@H]6[C@H](O)[C@@H](O)[C@@H](O[C@H]7[C@H](O)[C@@H](O)[C@@H](O[C@H]8[C@H](O)[C@@H](O)[C@@H](O[C@H]1[C@H](O)[C@H]2O)O[C@@H]8CO)O[C@@H]7CO)O[C@@H]6CO)O[C@@H]5CO)O[C@@H]4CO)O[C@@H]3CO | -2.9% (inactive)
NC(=O)c1ccccc1O | 4.96% (inactive)
CCCN(CCC)S(=O)(=O)c1ccc(C(=O)O)cc1 | -2.24% (inactive)
COc1ccc(C(=O)c2ccccc2)c(O)c1 | -9.81% (inactive)
NCCNc1cccc2ccccc12 | -25.5% (inactive)
CCOc1ccccc1C(N)=O | -2.28% (inactive)
COc1cc([C@H]2Oc3cc([C@H]4Oc5cc(O)cc(O)c5C(=O)[C@@H]4O)ccc3O[C@@H]2CO)ccc1O | -10.1% (inactive)
CCOc1ccc(NC(C)=O)cc1 | -3.89% (inactive)
O=C(O)c1ccc(S(=O)(=O)N(Cl)Cl)cc1 | 1.4% (inactive)
C=C[C@H]1CN2CC[C@H]1C[C@@H]2[C@@H](O)c1ccnc2ccc(OC)cc12 | -13.3% (inactive)
CCCCC(CC)COC(=O)c1ccc(N(C)C)cc1 (configuration not stated) | -2.11% (inactive)
C/C=C/c1ccc(O)c(OC)c1 | -8.11% (inactive)
